High-throughput results deposited in PubChem BioAssay by National Center for Advancing Translational Sciences (NCATS).
Hits are enriched below; roughly 12% of the tested compounds scored in any of these assays.
HP1b chromo inh = blocks HP1-beta chromodomain binding to methylated histone tails; P83916; AlphaScreen HP1-beta / biotin-H3K9me3 peptide binding; Potency, µM (series often up to 114 µM), without a hit: top-dose activity change, negative = inhibition, usual class: inhibitors; 0.56% of 390,000 active; AID 540317; further: potency means the concentration at half of the fitted maximal effect; nearly all actives have a fitted effect of over 70% in size
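Compound inhibition of the preformed complex between 50 nM HP1-beta and 50 nM biotinylated H3K9me3 peptide was read by AlphaScreen. Buffer was PBS pH 7.4 with 0.01% Tween-20. Incubations ran 30 min at room temperature, with 10 ug/mL donor/acceptor beads.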
JMJD2A Tudor inh = inhibitors of human JMJD2A Tudor domain. O75164. Potency, µM (highest dose often 114 µM), for the others: top-dose activity change, negative = inhibition, actives largely listed as inhibitors. AID 504339. 4.4% of 390,000 active. AlphaScreen JMJD2A-Tudor / H3K4me3 peptide binding; further: potency means the concentration at half of the fitted maximal effect; on the % scale 0 is the no-effect control and ±100 the full control effect; nearly all actives have a fitted effect of over 50% in size
G9a inh = inhibitors of human histone lysine methyltransferase G9a; Q96KQ7; G9a H3K9 monomethylation, AlphaScreen, 2 h; Potency, µM (highest dose often 102 µM), inactives show at the highest dose activity, negative = inhibition, usual class: inhibitors; 8.8% of 350,000 active; AID 504332; further: potency means the concentration at half of the fitted maximal effect; on the % scale 0 is the no-effect control and ±100 the full control effect; nearly all actives have a fitted effect of over 75% in size
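Signal arises when biotinylated H3K9 peptide, once monomethylated, bridges streptavidin donor and antibody-captured acceptor beads. Enzyme at 20 nM was preincubated 15 min with test compounds; peptide 500 nM and SAM 20 uM then reacted for 2 h.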
BAZ2B block = inhibitors of human BAZ2B bromodomain; Q9UIF8; AlphaScreen BAZ2B-H3K14Ac peptide displacement; Potency, µM (titrated, usually from 114 µM), without a hit: top-dose activity change, negative = inhibition, hits mostly inhibitors; 4.4% of 360,000 active; AID 504333; further: potency means the concentration at half of the fitted maximal effect; on the % scale 0 is the no-effect control and ±100 the full control effect; nearly all actives have a fitted effect of over 60% in size
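In this displacement format the biotinylated H3(5-23) peptide acetylated at Lys14 serves as ligand at 50 nM, with BAZ2B at 50 nM in PBS pH 7.4 containing 0.01% Tween-20. Donor and acceptor beads are 10 ug/mL final.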
PI5P4K alpha inh = PI5P4K alpha (human) kinase inhibition; AID 652105; P48426; 1.2% of 330,000 active; max response, %; PI5P4Kalpha enzyme, ADP-Glo luminescence, 60 min; hits give low values; active means max response of -50% or lower; inconclusive means between -30% and -50%; inactive means -30% or higher; further: value at the top dose of about 77 µM; on the % scale 0 is the no-effect control and ±100 the full control effect
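Controls without substrate or without enzyme flank wells where PI5P4Kalpha converts substrate using 5 microM ATP (final). Incubation lasts 60 minutes at room temperature; ADP formed is read by ADP-Glo luminescence.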
PLK1 PBD block = inhibitors of human PLK1 polo-box domain binding | Plk1 PBD binding of FITC phosphopeptide, fluorescence polarization | 2.8% of 360,000 active | Potency, µM, for inactives: max response, negative = inhibition, usual class: inhibitors; further: potency means the concentration at half of the fitted maximal effect; series mostly up to about 57 µM; on the % scale 0 is the no-effect control and ±100 the full control effect; nearly all actives have a fitted effect of over 65% in size
* = called active by the depositor; ? = inconclusive; . = no result given; [ ] = another dose, or the depositor's remark. Unless noted, the call rests on the fitted dose curve; in most records, active means well fitted curve in the direction sought with a large enough effect; inconclusive means small, poorly fitted or top-dose-only effect, or another doubt; inactive means no such curve, though single readings can be large; an effect the other way counts as inactive or inconclusive.

SMILES	HP1b chromo inh	JMJD2A Tudor inh	G9a inh	BAZ2B block	PI5P4K alpha inh	PLK1 PBD block
Cc1cc(C(=O)Nc2ccccc2C(=O)O)ccc1NC(=O)COc1cccc(C)c1C	20%	-19%	5%	-18%	-6	?
COCC(C)n1c(SCC(=O)NC(=O)NC2CCCC2)nc2ccccc2c1=O (centres undefined)	22%	-11%	17%[12.7 µM]	-2%	0	-14%
COC(=O)c1c(NC(=O)Cc2ccc(OC)c(S(=O)(=O)N3CCOCC3)c2)sc(C)c1C	-9%	-30%	50µM*	-26%	-7	-11%
C[C@@H]1CN([C@H](C)CO)C(=O)CCCn2nncc2CO[C@H]1CN(C)Cc1ccc2c(c1)OCCO2	.	.	.	.	-3	-16%
N#C/C(=C\c1cccs1)C(=O)Nc1nccs1	-18%	20µM*	10%[12.7 µM]	50µM*	-29	?
CSCCC(=O)N1CCCC(N2CCN(c3cccc(C(F)(F)F)c3)CC2)C1 (centres undefined)	10%	-20%	.	-6%	-3	-4%
C=CCn1c(SCC#N)nc2ccc(Cl)cc2c1=O	21%[57 µM]	7%[57.1 µM]	.	.	.	.
CCc1ccc(N=C2NC(=O)/C(=C/c3ccc(OCC(=O)O)c(OC)c3)S2)cc1	45µM*	28µM*	.	7.1µM*	-75*	?
O=C1OC(/C(=C\Nc2ccc(F)cc2F)[N+](=O)[O-])c2ccccc21 (centres undefined)	46%	-20%	45µM*	-18%	?	-26%
CC(C)c1nnc(NC(=O)CS(=O)(=O)Cc2ccccc2)s1	0%	-6%	.	?	2	27µM*
CCCCCOc1ccc(C(=O)CCN2CCOCC2)cc1	45%	-1%	45µM*	2%	1	30µM*
COc1ccc(N2CCN(C(=O)CCc3ccccc3)CC2)cc1	23%	-14%	32µM*	-22%	0	-2%
CCOC(=O)c1sc(N2C(=O)C(O)=C(C(=O)c3ccco3)C2c2ccco2)nc1C (centres undefined)	?	16µM*	8.9µM*	?	-9	?
O=C1[C@H]2[C@H](ON3CCCC[C@H]23)C(=O)N1c1cccc(C(F)(F)F)c1	-11%	-12%	-30%	-9%	-4	-23%
COC(=O)c1ccc(OCC2c3cc(OC)c(OC)cc3CCN2C(=O)COc2ccc(Cl)cc2)cc1 (centres undefined)	-12%	-27%	-2%[59 µM]	-10%	.	.
CCN(C(=O)CSc1nc2ccccc2n1Cc1cc(C)ccc1C)c1ccccc1	-14%	-13%	-13%[59 µM]	-26%	.	.
COC(=O)c1cc2sc(C)cc2n1Cc1nc(-c2ccc(C)cc2)oc1C	29%	-12%	-9%[59 µM]	-5%	.	.
COc1ccc(C(=O)Nc2ccc(S(=O)(=O)N3CCCC3)cc2)cc1[N+](=O)[O-]	14%	-10%	.	2%	5	-2%
O=C(Nc1nc2ccc(F)cc2s1)c1ccccn1	61%	-12%	-3%	40µM*	-4	1%
C[C@@H]1[C@H]2[C@@H](O[C@@H]3O[C@H](CO)[C@@H](O)[C@H](O)[C@H]3O)OC=C(C(=O)O)[C@H]2C[C@@H]1O	31%	-5%	-1%[12.7 µM]	1%	1	8%
O=C(Nc1ccccc1)c1ccc(-c2ccc([N+](=O)[O-])cc2)o1	?	?	35µM*	-11%	-15	-23%
O=C(Cn1c(=O)n(Cc2ccco2)c(=O)c2sc3ccccc3c21)Nc1ccccc1C(F)(F)F	42%	-9%	-2%[59 µM]	-12%	.	.
O=C(O)CSc1ccnc2cc(Cl)ccc12	19%	-11%	56µM*	-4%	-25	2%
O=C(COc1cccc(Cl)c1)N/N=C\c1cc2ccccc2nc1Cl	11%	-7%	-10%	-30%	0	-13%
O=C(CCCOc1ccccc1)N1CCN(S(=O)(=O)c2ccc(Cl)cc2)CC1	25%	-1%	-6%[59 µM]	-3%	7	0%
Cc1cc(NC(=O)CSc2nnnn2-c2ccc(C(C)C)cc2)no1	-21%[57 µM]	?	13%	-11%	-18	27µM*
CC(=O)Nc1ccc(S(=O)(=O)N2CCN(C(=O)Cc3ccccc3)CC2)cc1	-15%	?	-4%[59 µM]	-4%	-5	27µM*
Cc1ccc(-c2ccc(CCC(=O)O)n2C(C)C)cc1	-3%	-30%	79µM*	?	3	?
